The values below come from PubChem BioAssay AID602281 (The Scripps Research Institute Molecular Screening Center, 2012).

Hit rate of the full screen: of about 360,000 compounds, about 2,900 (0.81%) were called active. The sample as a whole holds a higher share of actives than the screen did. A number with no mark means an inactive call.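 How the source made its calls: active means inhibition above the mean inhibition across every tested compound plus 3 SD (cut at about 22% in these data); inactive means the rest.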

Broadly, the inhibition is the change of the read-out against control, counted positive when it falls.

Perilipin-5 (Homo sapiens) + 1-acylglycerol-3-phosphate O-acyltransferase ABHD5 (Homo sapiens), sequence (Q00G26 whole entry, looked up): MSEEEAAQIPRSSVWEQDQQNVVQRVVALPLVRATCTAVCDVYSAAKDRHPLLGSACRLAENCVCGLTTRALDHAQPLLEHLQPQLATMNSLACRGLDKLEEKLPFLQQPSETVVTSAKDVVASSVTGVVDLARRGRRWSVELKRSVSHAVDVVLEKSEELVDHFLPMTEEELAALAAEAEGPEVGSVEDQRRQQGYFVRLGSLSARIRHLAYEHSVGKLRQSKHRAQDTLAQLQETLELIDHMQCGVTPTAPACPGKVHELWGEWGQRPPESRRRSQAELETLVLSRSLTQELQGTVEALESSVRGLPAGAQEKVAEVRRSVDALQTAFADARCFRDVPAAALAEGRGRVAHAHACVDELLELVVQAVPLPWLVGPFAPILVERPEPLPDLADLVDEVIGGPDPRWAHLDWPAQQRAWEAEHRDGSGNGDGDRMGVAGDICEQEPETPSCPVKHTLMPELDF
Perilipin-5 (Homo sapiens) + 1-acylglycerol-3-phosphate O-acyltransferase ABHD5 (Homo sapiens), sequence (Q8WTS1 whole entry, looked up): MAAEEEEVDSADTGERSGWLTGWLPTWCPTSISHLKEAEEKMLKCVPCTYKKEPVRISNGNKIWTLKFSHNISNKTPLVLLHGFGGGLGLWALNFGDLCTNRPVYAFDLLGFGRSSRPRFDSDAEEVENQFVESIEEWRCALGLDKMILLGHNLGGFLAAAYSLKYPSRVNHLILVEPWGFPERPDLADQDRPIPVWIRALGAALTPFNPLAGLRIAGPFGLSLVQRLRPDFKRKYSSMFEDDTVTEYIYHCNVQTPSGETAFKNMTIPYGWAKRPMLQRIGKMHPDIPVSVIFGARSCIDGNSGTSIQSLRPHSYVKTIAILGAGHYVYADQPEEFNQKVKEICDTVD

The assay has as its target Perilipin-5 (Homo sapiens) + 1-acylglycerol-3-phosphate O-acyltransferase ABHD5 (Homo sapiens) (UniProt Q00G26+Q8WTS1). The assay is described as follows: ABHD5-PLIN5 interaction inhibitors, primary screen, cell lysate, split luciferase complementation, luminescence (AID 602281).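 Further: 0% = DMSO only wells and the 100% control is not disclosed.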 Conditions: Split G. princeps luciferase complementation, 4 h, at 4 µM, active compounds read high.
On to `O=c1[nH]c(/C=C\c2cccc(C(F)(F)F)c2)nc(O)c1[N+](=O)[O-]`, for which the inhibition is 42.7% (active).

For the molecule `Cc1nc(-c2ccccc2)sc1C(=O)/C=C/c1ccccc1`, the inhibition is 36% (active).

Turning to `COc1ccc(-c2cnc3c(c2)C(=O)N([C@H](C)CO)C[C@@H](C)[C@H](CN(C)Cc2ccccc2)O3)cc1`, the inhibition is 4.36%.

For the molecule `COc1ccc(/C(O)=C2/C(=O)C(=O)N(c3nc(C)c(C)s3)C2c2ccco2)cc1` (stereo not given), the inhibition was 6.99%.

Turning to `O=C(N[C@H]1C/C=C\C(c2cccc(F)c2)N(Cc2ccccc2)C(=O)C1)OCC1c2ccccc2-c2ccccc21` (stereo not given in full), the inhibition was -1.93%.

Take `O=C(O)c1ccc(S(=O)(=O)N2CCC(Cc3ccccc3)CC2)cc1`: the inhibition is -8.86%.

In the case of `CCOC(=O)C(=Cc1ccccc1OC)C(=O)OCC`, the inhibition was 35.8% (active).

For the molecule `CCCn1c(N)c(N(CCOC)C(=O)C2CCCC2)c(=O)[nH]c1=O`, the inhibition was -0.19%.

As to `COC(=O)c1cnn2c(C(F)(F)F)cc(-c3ccco3)nc12`, the inhibition was 32.2% (active).

On to `Cc1nc(-c2ccccc2)sc1-c1nc(-c2ccccc2)ncc1S(=O)(=O)c1ccccc1`, for which the inhibition is 2.52%.

On to `COc1ccc(C2OC(CCc3ccccc3)Cc3[nH]c(=S)[nH]c(=O)c32)cc1` (stereo not given), for which the inhibition is -6.49%.

As to `O=C1C=C(c2ccc(Cl)cc2)C(=O)N1Nc1ccccc1`, the inhibition is 66.8% (active).

Take `O=C(NNC(=O)c1ccc(Cl)nc1)c1ccc(Br)cc1`: the inhibition was -5.62%.

In the case of `CCC(C(=O)Nc1c(C)cccc1C)n1c(-c2cc(C)cs2)nc2ccccc21` (stereo not given), the inhibition was -1.93%.

Turning to `CCC(C)CN1C(=O)CSCC1(C)C(=O)NCc1ccccc1` (stereo not given), the inhibition is -0.17%.

Regarding `O=C(CCSc1ccccc1)NCCSc1ccccn1`, the inhibition is 4.14%.

For the molecule `COCCN1Cc2cccc(C(=O)Nc3ccccc3OC)c2C1=O`, the inhibition was 2.14%.

For the molecule `CC1(Oc2ccccc2-c2ccno2)CCN(Cc2ccc(-c3ccccc3)o2)C1` (stereo not given), the inhibition was 24.9% (active).

As for `Cc1cc(C)nc(S/C=C/C(=O)c2ccccc2)n1`, the inhibition was 65.4% (active).

In the case of `COc1ccc(C(=O)/C=C/Nc2ccccn2)cc1`, the inhibition was 0.9%.

As to `COCCN(CCOC)c1nc(N)c2c(N)nc3c(c2c1C#N)CC(=O)N3Cc1ccc(Cl)cc1`, the inhibition was 32.7% (active).

As for `O=C(COC(=O)CN1C(=O)C2CCCCC2C1=O)Nc1ccc(F)c(F)c1F` (stereo not given), the inhibition is -2.34%.

As to `CC(=O)N[C@H]1[C@H]([C@H](O)[C@H](O)CO)OC(C(=O)O)=C[C@@H]1O`, the inhibition is 1.93%.

In the case of `Cc1ccccc1C(CC(=O)c1cccs1)C(C#N)C#N` (stereo not given), the inhibition is 22.1% (active).

Turning to `N#Cc1ccc(C(C(=O)NCc2ccccc2)n2c(=O)c(-c3ccco3)nc3ccccc32)cc1` (stereo not given), the inhibition was 76.5% (active).

With `O=C(CCCN1C(=O)C(c2ccccc2)Oc2cccnc21)Nc1ccccc1Br` (stereo not given), the inhibition is 6.82%.

On to `COC(=O)[C@@]12C[C@@H](CC(=O)N3CCC(c4ccccc4)CC3)C(=O)N(Cc3ccccc3)C1=CCC(C)(C)C2`, for which the inhibition is 4.36%.

Turning to `O=C(COC(=O)c1ncc(Cl)c(Cl)c1Cl)NCc1cccs1`, the inhibition is 0.28%.

For `Cc1ccc(C(=O)NCC(=O)OCC(=O)Nc2cccc(S(=O)(=O)N3CCCC3)c2)cc1C`, the inhibition was -2.63%.

With `C/C(=C\c1ccccc1)C1NC(=O)c2c(sc3c2CCCC3)N1` (stereo not given), the inhibition is -8.89%.

As to `CCn1c(SCC(=O)Nc2cc(C)ccc2C)nnc1-c1cnccn1`, the inhibition is 7.43%.

`CCCCc1cc2c(s1)CCCC/C2=N/O`: the inhibition was -9.56%.

For `CCOC(=O)c1cccc(NC(=O)CCc2nnc3ccc(N4CCOCC4)nn23)c1`, the inhibition is -2.37%.

As to `CC(C)(O)C#Cc1ccc(CN2CCC(CO)(CCc3ccccc3)CC2)cc1`, the inhibition is -5.13%.

Consider `O=C(CSC1=NS(=O)(=O)c2cc(F)ccc2N1)Nc1ccccc1F`, for which the inhibition is -1.35%.

`O=C(O)c1cccnc1NC1CCCC1`: the inhibition is 7.94%.

As for `O=C(C(=O)N1CCc2ccccc2C1)c1c[nH]c2ccccc12`, the inhibition was 0.81%.

`COC(=O)c1ccc(COC(=O)C2CCN(S(=O)(=O)c3c(Cl)cccc3Cl)CC2)o1`: the inhibition was 1.49%.

For the molecule `Cc1cn(C)c(=O)n(C)c1=O`, the inhibition was -0.3%.

On to `Cc1ccc(NNC(=O)c2cccs2)cc1Cl`, for which the inhibition was 0.05%.

For `COc1cc(N2C(=O)c3ccccc3C2=O)c(Cl)cc1C(=O)OCC(=O)N1CCOCC1`, the inhibition is -1.51%.

As to `CCOC(=O)/C(=C\c1ccc([N+](=O)[O-])cc1)C(=O)c1cc(C(C)=O)c(Nc2ccccc2)s1`, the inhibition is -2.52%.

For the molecule `O=C(/C=C/c1ccc(Cl)c([N+](=O)[O-])c1)c1ccc(O)cc1`, the inhibition is 67.9% (active).

On to `Cc1cccc(C=CC(=O)c2ccc(Cl)cc2)c1`, for which the inhibition was 34.8% (active).

Turning to `CCCCN(Cc1ccccc1)C(=O)C1CCN(Cc2sccc2C)CC1`, the inhibition is 1.95%.

As to `COC(=O)[C@@]1(Cc2ccc(OC)cc2)[C@H]2c3cc(C(=O)N4CCCC4)n(Cc4ccc(OC(F)(F)F)cc4)c3C[C@H]2CN1C(=O)c1ccccc1`, the inhibition was 18.3%.

Take `Oc1ccc2ccccc2c1N=Nc1nccs1`: the inhibition was 22.1% (active).

For `Cc1cc2c(c(=O)n1C)C(C(C)C)C(C#N)=C(N)O2` (stereo not given), the inhibition was 1.5%.

Turning to `CN(CC1CCCN(CCc2cccc(C(F)(F)F)c2)C1)C(=O)c1ccc2nc[nH]c2c1` (stereo not given), the inhibition is -0.06%.

As for `COCCNC(=O)c1ccc(Cn2c(SCC(=O)NCC3CCCO3)nc3ccc(Br)cc3c2=O)cc1` (stereo not given), the inhibition is -3.04%.

For `O=Cc1ccc(OCc2cn3ccccc3n2)cc1`, the inhibition was -8.56%.

In the case of `CCCc1nc2ccccc2n1C(C)C(=O)NC(C)(C)C` (stereo not given), the inhibition is 5.62%.

With `CN(Cc1ccccc1)S(=O)(=O)c1nnc(NC(=O)c2ccccc2F)s1`, the inhibition was -11.4%.

On to `CN=C(c1ccccc1)c1c(C)cccc1C`, for which the inhibition was 4.42%.

`Cc1c(CN2CCC(CO)(CCOc3ccccc3)CC2)[nH]c2ccc(Cl)cc12`: the inhibition was 22.5% (active).

Turning to `N#Cc1ccc(C(=O)OCC(=O)NC(=O)NC2CCCCC2)cc1`, the inhibition is -1.6%.

Turning to `C[C@H](NC(=O)C1CC(=O)N(c2ccc3c(c2)OCO3)C1)C(=O)NCc1ccco1` (stereo not given in full), the inhibition is 10.8%.

With `O=C(O)c1ccc2c(=O)n3c(nc2c1)/C(=C/c1ccc(Cl)c([N+](=O)[O-])c1)CC3`, the inhibition was 3.3%.

On to `COc1cc(/C=C/CNC[C@H]2O[C@@H](n3cnc(C(N)=O)n3)[C@H](O)[C@@H]2O)ccc1O`, for which the inhibition is 9.45%.

Take `COC(=O)Cc1ccc(N(Cc2ccccc2F)S(=O)(=O)c2ccc(Br)cc2)cc1`: the inhibition is 0.04%.

For the molecule `CSc1nc(-c2ccccc2)nc(C(Cl)Cl)n1`, the inhibition is -6.27%.

As to `COc1ccc(-c2nnc3n2CCCCC3)cc1`, the inhibition is 2.02%.

Consider `CCOc1ccccc1NC(=S)C(=C([O-])c1ccc2c(c1)OCCO2)[n+]1ccc(CC)cc1`, for which the inhibition is -7.74%.

Consider `COC(=O)c1c(C)oc2ccc(N(C(=O)Oc3ccccc3)S(=O)(=O)c3ccccc3)cc12`, for which the inhibition was -1.45%.

Take `C=C(C)C(=O)Nc1cccc(C2=NOC3(C2)C[C@H](C(N)=O)N(C(=O)C(c2ccccc2)c2ccccc2)C3)c1` (stereo not given in full): the inhibition was 0.12%.

Consider `CSc1sc(C(=O)NC(=O)NCc2cccnc2)c(C)c1-c1ccon1`, for which the inhibition was 6.42%.

`CCC(=O)NC(Nc1cc(C)ccn1)(C(F)(F)F)C(F)(F)F`: the inhibition was 7.47%.

Turning to `Cc1c(CCO)sc[n+]1CC(=O)OC12CC3CC(CC(C3)C1)C2`, the inhibition is -1.3%.

With `O=C1CC[C@@H](C(=O)N2CSC[C@@H]2C(=O)Nc2ccc(C(F)(F)F)cc2)N1`, the inhibition is -0.42%.

With `Cc1cc(C)c(NC(=O)C[N+](C)(C)CC(O)COc2cccc3ccccc23)c(C)c1` (stereo not given), the inhibition is 33% (active).

As for `NC(=O)C(Cc1ccccc1)NC(=O)C12CC3CC(CC(C3)C1)C2` (stereo not given), the inhibition is -7.59%.

Take `CSc1ccc(CN2CCC2(C)C(=O)NCc2ccccc2Br)cc1` (stereo not given): the inhibition was -5.69%.

As to `Cc1ccnc(NC(=O)CCC(=O)N(CC(=O)NCCc2ccccc2)Cc2cccs2)c1`, the inhibition was 1.17%.

For `Cc1ccc(NC(=O)c2cc(-c3ccc(C)o3)nc3ccccc23)nc1`, the inhibition is 29% (active).

Turning to `COC(=O)CN(c1nc(C)c(Cl)c(OC)n1)S(=O)(=O)c1ccc(C)cc1`, the inhibition was -6.3%.

Turning to `CCOCN(C(=O)Cn1c(C(C)O)nc2ccccc21)c1c(C)cccc1CC` (stereo not given), the inhibition is -2.38%.

As for `O=C(Cn1c(=O)n(Cc2ccco2)c(=O)c2ccccc21)NCC1CCCO1` (stereo not given), the inhibition is -2.17%.

Consider `O=C(CCC(=O)OCC(F)(F)C(F)F)NCc1ccccc1`, for which the inhibition is -6.31%.

Turning to `COC(=O)[C@@]12C[C@@H](CC(=O)NCc3cccc(C(F)(F)F)c3)C(=O)N(Cc3ccco3)C1=CCC(C)(C)C2`, the inhibition is -1.98%.

For `CCN1CCN(C(=O)C2CCCN(S(=O)(=O)c3ccc(OC)c(OC)c3)C2)CC1` (stereo not given), the inhibition was 7.45%.

As to `CCc1ccccc1NC(=O)c1cc(-c2ccc3c(c2)OCO3)on1`, the inhibition is -4.14%.

As for `CC1CC(C)CN(CC(=O)Nc2ccc(S(N)(=O)=O)cc2)C1` (stereo not given), the inhibition was -3.77%.

For the molecule `COc1cccc2sc(N(CCCN(C)C)C(=O)C(c3ccccc3)c3ccccc3)nc12`, the inhibition was 43.5% (active).

As to `COc1ccc(C2SCCN2S(=O)(=O)c2ccccc2)cc1OC` (stereo not given), the inhibition was -4.96%.

In the case of `CC(C)c1ccccc1OCC(O)CN(CC(O)COc1cccc2ccccc12)C(C)C` (stereo not given), the inhibition was 8.09%.

For the molecule `COc1ccc(CNC(=O)/C(C#N)=C/c2cccc(OC)c2OC)cc1`, the inhibition was 36% (active).

As to `Cc1c(NC(=O)c2cc(-c3ccc(Cl)s3)nc3ccccc23)c(=O)n(-c2ccccc2)n1C`, the inhibition was 0.07%.

As to `Cc1cccc(NC(=O)c2ccc3nsnc3c2)c1C`, the inhibition was 122% (active).

In the case of `CC(C)CNC(=S)NNC(=O)c1nn(C)cc1Cl`, the inhibition is -4.74%.

Regarding `Fc1ccc(CNCc2ccc(Br)cc2)cc1`, the inhibition is 3.28%.
